# KLF5 inh = suppresses KLF5 promoter-driven expression; DLD-1 KLF5 promoter-luciferase reporter, luminescence; inhibition, % at 5 µM; 290,000 tested, 0.23% active;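 active means inhibition above a per-plate limit of that plate's mean compound inhibition plus 3 SD, cut at about 60% in these data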;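 further: 0% = DMSO wells and 100% = LY294002 at 200 µM; higher means less KLF5 promoter-driven luciferase light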
# BaF3 parental = counter-screen for JAK2V617F inhibitors: parental Ba/F3 viability inhibitors; 220,000 tested, 1.1% active; inhibition, % at 5.6 µM; CellTiter-Glo ATP luminescence;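 active means inhibition above a per-campaign cutoff, the mean inhibition of all tested compounds plus 3 SD, cut at about 27% in these data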;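 further: 0% = DMSO wells and 100% = JAK Inhibitor I control wells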
# IEC-6 tox-1 = counter-screen for KLF5 inhibitors: cytotoxicity in IEC-6 cells. inhibition, % at 5 µM. 290,000 tested, 0.78% active. IEC-6 cytotoxicity, luminescence viability;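 further: 0% = plate median of test compound wells and 100% = cytotoxic reference compound wells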
# aSyn 5UTR inh = 5' untranslated region of α-synuclein, MLPCN primary screen; alpha-synuclein 5'UTR reporter, inhibitor activity; inhibition, % (tested at 7.5 µM); 300,000 tested, 0.82% active; AID 1813; in the data active means inhibition above about 60%;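 further: H4 neuroglioblastoma cells stably carrying SNCA 5'UTR luciferase fusion; 0% = DMSO wells and 100% = positive control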
# APP 5UTR inh = APP translation inhibition; SH-SY5Y APP 5'UTR-luciferase reporter, luminescence; 190,000 tested, 0.82% active; inhibition, % at 2 µM; AID 1285;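 active means inhibition above a set limit, derived from the sample mean plus 3 SD, cut at about 45% in these data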
# Ba/F3 V617F tox = loss of viability in JAK2V617F-driven Ba/F3 cells; 220,000 tested, 1.1% active; inhibition, % at 5.6 µM; AID 1446; Ba/F3 EpoR-JAK2V617F viability, ATP luminescence;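 active means inhibition above the campaign mean plus 3 SD over all tested compounds, cut at about 24% in these data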;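 further: cytokine-independent growth of Ba/F3 cells driven by EpoR plus mutant JAK2; 0% = DMSO-treated cells and 100% = JAK inhibitor I control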
# KLF5 confirm = KLF5 inhibition, confirmation assay. DLD-1 KLF5 promoter firefly luciferase reporter, luminescence. shares compounds with KLF5 inh. 610 tested, 79% active. AID 1834. inhibition, % at 4 µM;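 active means inhibition above a set limit taken from the earlier primary screen, cut at about 63% in these data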;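 further: 0% = DMSO wells and 100% = LY294002 at 200 µM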
# IEC-6 tox-2 = kills rat IEC-6 cells in KLF5 counter-screen. inhibition, % at 4 µM. 610 tested, 56% active. AID 1905. IEC-6 rat intestinal cells, viability luminescence. shares compounds with KLF5 inh; in the data active means inhibition above about 23%;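 further: cells exposed to compounds for 48 hours before viability read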
# IEC-6 cytotox cf = IEC-6 cytotoxicity, confirmation assay. shares compounds with IEC-6 tox-1. IEC-6 rat intestinal epithelial viability, luminescence. inhibition, % at 5 µM. 1,900 tested, 63% active. AID 1907;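 further: 0% = vehicle and 100% = reference cytotoxic drug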
# Numbers without * were called inactive; . = no result given. Hits are enriched below; roughly 2.2% of the tested compounds scored in any of these assays. Unless noted, no stated cut-off is given here; in the data, active means inhibition above about 22%; inactive means the rest.
SMILES,KLF5 inh,BaF3 parental,IEC-6 tox-1,aSyn 5UTR inh,APP 5UTR inh,Ba/F3 V617F tox,KLF5 confirm,IEC-6 tox-2,IEC-6 cytotox cf
COc1cccc(NC(=O)c2nc(S(C)(=O)=O)ncc2Cl)c1,30,.,100*,-26,.,.,.,.,17
O=C(O)CCn1c(-c2ccccc2)cc2ccccc21,-13,10,-4,-14,-17,-5,.,.,.
CCOC(=O)c1c(C)[nH]c(C(=O)OCC(=O)Nc2cc(C)ccc2OC)c1C,-4,0,1,8,-14,-5,.,.,.
Cc1cccc(N2CCN(C(=O)c3cccc(N4CCCC4=O)c3)C(C)C2)c1 (stereo not given),64*,.,63*,36,.,.,69*,36*,40*
CCCCN(C(=O)Cc1ccc(S(=O)(=O)N2CCOCC2)s1)c1c(N)n(CCCC)c(=O)[nH]c1=O,.,.,.,0,.,.,.,.,.
CCN1CCCC1CNC(=O)C1CCN(Cc2nc(-c3cccc(Br)c3)oc2C)CC1 (stereo not given),12,31*,49*,14,-5,12,.,.,99*
CCCn1c(SCC(=O)Nc2ccccc2OC)nnc1-c1ccco1,39,.,35*,2,.,.,.,.,16
CC(=O)c1ccccc1OCCCN1CCCCC1,-10,1,-3,-5,22,3,.,.,.
CC1=C(C(=O)NC(C)CCc2ccccc2)C2(CCC(C)CC2)OC1=O (stereo not given),-41,7,-2,9,-3,-1,.,.,.
O=C(NCc1ccco1)/C(=C\c1cccs1)NC(=O)c1ccco1,5,4,3,-1,-1,-2,.,.,.
O=C(Nc1cccc(Cl)c1N1CCCC1)c1ccc([N+](=O)[O-])o1,-13,-2,-8,.,-18,-2,.,.,.
COc1ccc(C(NC(=O)C(C)C)c2ccc3cccnc3c2O)cc1 (stereo not given),85*,54*,22*,79*,.,74*,87*,52*,66*
COc1ccc(C2=Nn3c([n+](C)c4ccccc43)SC2)cc1,15,77*,30*,2,13,100*,.,.,24*
COCCNC(=O)Cc1c(C)c2c(cc(C)c3c(C)coc32)oc1=O,-52,.,0,-15,.,.,.,.,.
COc1ccccc1N1CCN(c2ccnc3cc(Cl)ccc23)CC1,42,.,65*,87*,.,.,.,.,53*
Cc1cccc2cc(C#N)c(SCC(=O)NNC(=O)Cc3ccccc3)nc12,-38,4,3,9,2,1,.,.,.
O=C(O)CCn1nnc(-c2ccccc2)n1,-23,10,3,-37,2,3,.,.,.
Cc1ccc(-c2nnc(SCC(=O)Nc3ccccc3F)o2)cc1,100*,21,28*,92*,36,15,66*,5,17
Cc1ccc(Nc2cc(C)nc3ncnn23)c(C)c1,-6,.,-2,22,.,.,.,.,.
Cc1cccc(C)c1OCCNC(=O)C(=O)NCc1ccco1,65*,81*,77*,-2,85*,77*,83*,61*,59*
COc1ccc(CCNC(=O)Cn2cnc3scc(-c4ccccc4)c3c2=O)cc1OC,-30,-2,-1,6,-1,-2,.,.,.
CCCC(=O)NC(c1ccccc1Cl)c1ccc2cccnc2c1O (stereo not given),91*,.,98*,68*,.,.,91*,78*,76*
Cc1ccccc1C[n+]1cccc2ccccc21,.,.,.,-19,.,.,.,.,.
O=C(NCCCN1CCOCC1)c1ccc(/C=C2\Oc3ccccc3N(Cc3ccccc3F)C2=O)cc1,-15,.,-1,-40,.,.,.,.,.
COc1cc(/C=C2/SC(=S)N(CC(=O)NC(C)(C)C)C2=O)cc(OC)c1OC,-22,5,-1,5,4,2,.,.,.
SMILES,KLF5 inh,BaF3 parental,IEC-6 tox-1,aSyn 5UTR inh,APP 5UTR inh,Ba/F3 V617F tox,KLF5 confirm,IEC-6 tox-2,IEC-6 cytotox cf
O=C(NCCCN1CCOCC1)c1ccc2c(c1)N(Cc1cccc(Cl)c1)C(=O)CS2,-30,.,-3,7,.,.,.,.,.
CC(C)(C)SCCNS(=O)(=O)c1ccc2ccccc2c1,-3,0,0,1,10,-2,.,.,.
O=C(Oc1ccccc1-c1nnco1)c1ccc(Cl)cc1,-9,5,33*,13,-5,4,.,.,-6
OCOCCCn1c(C2CCCN2c2nc(-c3ccc(F)cc3)cs2)nc2cc(Cl)c(N3CCCCC3)cc21 (stereo not given),.,.,.,-42,.,.,.,.,.
O=C(O)c1ccc(N/N=C/c2c[nH]c3ccccc23)cc1,77*,.,-4,79*,.,.,70*,7,.
COc1cccc(SCc2noc(C(=O)NC(C)C)c2C(=O)NC(C)C)c1,.,.,.,-5,.,.,.,.,.
CCCC(=O)NC(c1ccc(N(C)C)cc1)c1ccc2cccnc2c1O (stereo not given),82*,.,63*,62,.,.,88*,76*,81*
CN(C(=O)CSc1nc2ccccc2s1)c1c(N)n(Cc2ccccc2)c(=O)[nH]c1=O,-2,2,5,-15,-28,-5,.,.,.
C/C(=N\NC(=O)c1nnn(-c2nonc2N)c1-c1ccccc1)c1ccccc1O,62*,.,96*,60,.,.,85*,63*,75*
CCCCCCCCCn1c2c(c(=N)c3c1CCC3)CCCC2,76*,93*,64*,90*,2,102*,114*,42*,55*
C#CCOc1ccc(C2C3=C(COC3=O)Nc3cc4c(cc32)OCO4)cc1OC (stereo not given),79*,95*,95*,132*,95*,94*,88*,83*,84*
Cc1ccc(-c2[nH]c3ccccc3c2C(C[N+](=O)[O-])c2ccco2)cc1 (stereo not given),11,3,25*,27,-14,0,.,.,10
Clc1ccc2nc(SCc3nnc(-c4ccccc4)o3)[nH]c2c1,6,4,4,7,-8,-4,.,.,.
O=C1CN(C(=O)COc2ccc(Br)cc2Br)c2ccccc2N1,-13,-2,6,-17,0,2,.,.,.
CN(C)c1ncnc2c1ncn2C1OC(CO)C(O)C1O (stereo not given),65*,13,51*,108*,40,8,70*,48*,71*
